Measured values from the supplement of paper PMC10849652.
Targets with a hit are over-represented here; the source holds about 8,800 in all. About 0.5% of all pairs of compound and target were hits.

Assays:
Experiment in all cases: log2 fold change, soluble protein after heating vs DMSO (PISA); higher = thermal stabilisation; K562 lysate, 10 uM; active = over 0.2 and 3.5 SD of the protein, either way, in both replicates (recomputed)
[1] = compound: CCCS(=O)(=O)Nc1ccc(F)c(C(=O)c2c[nH]c3ncc(-c4ccc(Cl)cc4)cc23)c1F [vemurafenib]
Procedure, shortened: (§1)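 A 30 min treatment with 10 μM compound was applied to crude K562 extract at 1 mg/mL protein in PBS pH 7.4 with 1 mM MgCl2. Heating for 3 min spanned 48°C-58°C, after which aliquots were pooled, adjusted to 0.5% NP-40 at 4°C and spun at 21,000xg for 90 min. TMTpro 16plex LC-MS/MS of the supernatant, with channel sums equalised, gave values recorded as log-two fold change in thermal stability against solvent controls, from duplicates.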

[2] = compound: CCCS(=O)(=O)Nc1ccc(F)c(C(=O)c2c[nH]c3ncc(Cl)cc23)c1F
Procedure, shortened: as §1

[3] = compound: CCN(CCCOc1ccc2c(Nc3cc(CC(=O)Nc4cccc(F)c4)[nH]n3)ncnc2c1)CCOP(=O)(O)O [barasertib]
Procedure, shortened: as §1

[4] = compound: CC[C@@H]1C(=O)N(C)c2cnc(Nc3ccc(C(=O)NC4CCN(C)CC4)cc3OC)nc2N1C1CCCC1
Procedure, shortened: as §1

[5] = compound: CC[C@@H]1C(=O)N(C)c2cnc(Nc3ccc(C(=O)N[C@H]4CC[C@H](N5CCN(CC6CC6)CC5)CC4)cc3OC)nc2N1C(C)C [volasertib]
Procedure, shortened: as §1

[6] = compound: CCn1c(C(=O)N(C2CC2)C2CC2)cc2c3c(ncn3C)c(Nc3cc(C)n(C)n3)nc21
Procedure, shortened: as §1

[7] = compound: CCn1cc(-c2ccnc3[nH]c(-c4cccc(CN(C)C)c4)cc23)c(-c2ccc(NC(=O)N(C)C)cc2)n1
Procedure, shortened: as §1

[8] = compound: CN1CCC(CNc2ccc3ncc(-c4cccc(OC(F)(F)F)c4)n3n2)CC1
Procedure, shortened: as §1

[9] = compound: CN1CCN(CCOc2cc(OC3CCOCC3)c3c(Nc4c(Cl)ccc5c4OCO5)ncnc3c2)CC1 [saracatinib]
Procedure, shortened: as §1

[10] = compound: CN1CCN(c2nc(C3=C(c4c[nH]c5ccccc45)C(=O)NC3=O)c3ccccc3n2)CC1 [sotrastaurin]
Procedure, shortened: as §1

Measured: log2 fold change

PUF60 (UniProt Q9UHX1)
UniProt Q9UHX1, sequence (Q9UHX1 whole entry, looked up): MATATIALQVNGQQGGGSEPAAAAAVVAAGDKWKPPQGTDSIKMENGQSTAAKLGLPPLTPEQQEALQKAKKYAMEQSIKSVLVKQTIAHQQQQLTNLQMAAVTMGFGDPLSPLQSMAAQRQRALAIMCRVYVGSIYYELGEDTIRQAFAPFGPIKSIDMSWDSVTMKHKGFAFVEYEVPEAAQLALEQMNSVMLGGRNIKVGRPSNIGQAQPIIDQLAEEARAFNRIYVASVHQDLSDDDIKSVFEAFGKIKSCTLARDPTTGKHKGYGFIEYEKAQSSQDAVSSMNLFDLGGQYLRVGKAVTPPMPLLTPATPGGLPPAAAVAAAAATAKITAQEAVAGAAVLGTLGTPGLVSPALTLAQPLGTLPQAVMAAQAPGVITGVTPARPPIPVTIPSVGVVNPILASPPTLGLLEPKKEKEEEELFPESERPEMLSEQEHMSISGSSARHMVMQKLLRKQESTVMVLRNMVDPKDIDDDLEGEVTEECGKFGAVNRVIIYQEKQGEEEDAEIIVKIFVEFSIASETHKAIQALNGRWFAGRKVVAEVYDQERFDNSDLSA
inactive: [1] 0.002 | [2] 0.015 | [3] -0.005 | [4] 0.002 | [5] 0.003 | [6] -0.015 | [7] 0.116 | [8] -0.018 | [9] 0 | [10] -0.02

PRKACB isoform 2 (UniProt P22694)
inactive: [1] -0.077 | [2] -0.016 | [3] 0.013 | [4] -0.021 | [5] -0.01 | [6] -0.072 | [7] -0.021 | [8] 0.125 | [9] 0.012 | [10] 0.175

PHGDH (UniProt O43175)
UniProt O43175, sequence (O43175 whole entry, looked up): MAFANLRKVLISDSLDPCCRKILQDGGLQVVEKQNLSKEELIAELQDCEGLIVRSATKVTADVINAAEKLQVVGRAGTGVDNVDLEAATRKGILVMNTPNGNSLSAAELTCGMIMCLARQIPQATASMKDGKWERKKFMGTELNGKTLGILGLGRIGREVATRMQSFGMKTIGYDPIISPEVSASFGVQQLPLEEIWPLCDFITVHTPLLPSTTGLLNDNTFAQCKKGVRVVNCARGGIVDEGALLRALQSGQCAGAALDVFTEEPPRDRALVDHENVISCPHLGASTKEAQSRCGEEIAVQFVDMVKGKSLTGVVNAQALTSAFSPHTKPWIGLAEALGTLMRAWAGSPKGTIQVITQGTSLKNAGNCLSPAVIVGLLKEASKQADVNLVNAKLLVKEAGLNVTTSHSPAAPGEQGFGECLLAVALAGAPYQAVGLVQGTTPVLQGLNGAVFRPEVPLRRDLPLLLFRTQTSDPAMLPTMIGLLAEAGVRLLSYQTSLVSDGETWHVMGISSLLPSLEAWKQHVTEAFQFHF
inactive: [1] -0.005 | [2] -0.001 | [3] -0.049 | [4] 0.02 | [5] -0.025 | [6] 0.016 | [7] 0.098 | [8] -0.051 | [9] -0.012 | [10] -0.027

PDE4DIP isoform 4 (UniProt Q5VU43)
UniProt Q5VU43, sequence (Q5VU43 whole entry, looked up): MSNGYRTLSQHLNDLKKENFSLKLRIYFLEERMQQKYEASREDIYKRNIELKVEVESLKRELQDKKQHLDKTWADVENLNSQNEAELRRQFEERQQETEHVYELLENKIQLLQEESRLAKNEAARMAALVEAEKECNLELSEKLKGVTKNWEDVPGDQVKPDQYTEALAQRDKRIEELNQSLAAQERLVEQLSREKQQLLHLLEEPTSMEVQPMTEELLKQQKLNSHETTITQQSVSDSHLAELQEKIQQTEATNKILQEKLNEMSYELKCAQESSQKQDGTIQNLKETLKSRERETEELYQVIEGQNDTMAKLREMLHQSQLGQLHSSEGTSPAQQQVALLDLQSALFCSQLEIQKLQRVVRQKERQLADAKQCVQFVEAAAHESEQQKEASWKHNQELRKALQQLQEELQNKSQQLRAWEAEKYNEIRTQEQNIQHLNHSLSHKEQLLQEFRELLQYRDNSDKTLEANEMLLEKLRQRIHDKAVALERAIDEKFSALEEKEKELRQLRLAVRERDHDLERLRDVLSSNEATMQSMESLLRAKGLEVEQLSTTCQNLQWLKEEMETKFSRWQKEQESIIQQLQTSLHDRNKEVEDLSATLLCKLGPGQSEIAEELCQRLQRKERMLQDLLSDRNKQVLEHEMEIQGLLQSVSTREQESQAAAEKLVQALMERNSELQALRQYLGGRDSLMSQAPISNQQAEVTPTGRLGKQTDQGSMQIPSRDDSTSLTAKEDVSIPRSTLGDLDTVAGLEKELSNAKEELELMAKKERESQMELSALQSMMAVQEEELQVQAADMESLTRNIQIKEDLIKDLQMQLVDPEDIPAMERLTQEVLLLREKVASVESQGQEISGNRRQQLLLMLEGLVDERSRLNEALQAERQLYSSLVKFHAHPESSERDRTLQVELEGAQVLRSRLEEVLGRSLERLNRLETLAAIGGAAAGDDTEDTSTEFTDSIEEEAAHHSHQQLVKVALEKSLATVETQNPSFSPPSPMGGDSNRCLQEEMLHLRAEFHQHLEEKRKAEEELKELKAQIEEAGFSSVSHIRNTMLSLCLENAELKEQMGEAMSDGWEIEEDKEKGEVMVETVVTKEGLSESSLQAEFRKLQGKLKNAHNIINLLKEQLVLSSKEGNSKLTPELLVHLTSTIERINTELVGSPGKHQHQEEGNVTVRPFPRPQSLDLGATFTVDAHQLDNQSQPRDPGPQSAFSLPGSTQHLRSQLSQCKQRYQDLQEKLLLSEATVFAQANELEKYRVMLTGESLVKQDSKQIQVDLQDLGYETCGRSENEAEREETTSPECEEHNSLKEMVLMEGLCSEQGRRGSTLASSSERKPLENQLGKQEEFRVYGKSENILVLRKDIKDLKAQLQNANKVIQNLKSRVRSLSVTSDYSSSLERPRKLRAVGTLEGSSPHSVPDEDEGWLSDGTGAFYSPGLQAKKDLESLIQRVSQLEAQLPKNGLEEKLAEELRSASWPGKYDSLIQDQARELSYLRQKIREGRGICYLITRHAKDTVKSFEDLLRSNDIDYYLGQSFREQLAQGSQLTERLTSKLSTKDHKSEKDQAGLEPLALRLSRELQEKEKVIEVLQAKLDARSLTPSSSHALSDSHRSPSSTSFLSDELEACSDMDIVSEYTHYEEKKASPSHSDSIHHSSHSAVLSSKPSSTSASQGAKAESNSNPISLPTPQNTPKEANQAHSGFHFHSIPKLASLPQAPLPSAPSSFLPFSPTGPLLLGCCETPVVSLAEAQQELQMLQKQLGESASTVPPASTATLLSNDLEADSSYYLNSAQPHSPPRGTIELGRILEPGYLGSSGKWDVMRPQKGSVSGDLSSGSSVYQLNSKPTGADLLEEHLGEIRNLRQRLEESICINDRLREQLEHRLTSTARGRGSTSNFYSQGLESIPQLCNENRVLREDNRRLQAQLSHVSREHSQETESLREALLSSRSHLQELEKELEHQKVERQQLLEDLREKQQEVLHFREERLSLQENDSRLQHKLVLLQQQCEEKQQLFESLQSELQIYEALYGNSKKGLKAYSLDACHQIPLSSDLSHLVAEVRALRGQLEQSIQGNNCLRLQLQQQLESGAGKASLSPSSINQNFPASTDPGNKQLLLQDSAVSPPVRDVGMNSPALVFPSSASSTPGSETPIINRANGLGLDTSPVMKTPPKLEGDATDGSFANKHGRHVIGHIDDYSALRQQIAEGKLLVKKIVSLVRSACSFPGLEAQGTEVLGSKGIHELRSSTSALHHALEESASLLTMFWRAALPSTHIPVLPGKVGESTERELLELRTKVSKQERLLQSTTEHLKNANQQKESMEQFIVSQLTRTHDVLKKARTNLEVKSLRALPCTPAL
inactive: [1] 0.027 | [2] 0.011 | [3] 0.092 | [4] 0.046 | [5] 0.025 | [6] 0.04 | [7] -0.04 | [8] -0.005 | [9] 0.034 | [10] -0.014

PTS (UniProt Q03393)
UniProt Q03393, sequence (Q03393 whole entry, looked up): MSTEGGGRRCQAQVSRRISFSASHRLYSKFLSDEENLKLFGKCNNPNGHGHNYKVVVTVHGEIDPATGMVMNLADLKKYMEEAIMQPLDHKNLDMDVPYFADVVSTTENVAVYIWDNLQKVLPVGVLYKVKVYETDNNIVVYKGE
active: [1] 0.33
inactive: [2] 0.044 | [3] 0.051 | [4] 0.054 | [5] 0.014 | [6] 0.02 | [7] -0.045 | [8] 0.01 | [9] 0.104 | [10] 0.057

PPP1R14C (UniProt Q8TAE6)
UniProt Q8TAE6, sequence (Q8TAE6 whole entry, looked up): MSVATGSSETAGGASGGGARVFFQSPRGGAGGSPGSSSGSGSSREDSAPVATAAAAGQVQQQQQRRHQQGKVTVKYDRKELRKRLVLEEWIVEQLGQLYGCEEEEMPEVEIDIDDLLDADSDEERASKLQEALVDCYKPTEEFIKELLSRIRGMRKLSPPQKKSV
inactive: [1] -0.183 | [2] 0.008 | [3] 0.002 | [4] -0.084 | [5] 0.037 | [6] 0.072 | [7] -0.217 | [8] 0.017 | [9] -0.022

PRKCSH isoform 2 (UniProt P14314)
UniProt P14314, sequence (P14314 whole entry, looked up): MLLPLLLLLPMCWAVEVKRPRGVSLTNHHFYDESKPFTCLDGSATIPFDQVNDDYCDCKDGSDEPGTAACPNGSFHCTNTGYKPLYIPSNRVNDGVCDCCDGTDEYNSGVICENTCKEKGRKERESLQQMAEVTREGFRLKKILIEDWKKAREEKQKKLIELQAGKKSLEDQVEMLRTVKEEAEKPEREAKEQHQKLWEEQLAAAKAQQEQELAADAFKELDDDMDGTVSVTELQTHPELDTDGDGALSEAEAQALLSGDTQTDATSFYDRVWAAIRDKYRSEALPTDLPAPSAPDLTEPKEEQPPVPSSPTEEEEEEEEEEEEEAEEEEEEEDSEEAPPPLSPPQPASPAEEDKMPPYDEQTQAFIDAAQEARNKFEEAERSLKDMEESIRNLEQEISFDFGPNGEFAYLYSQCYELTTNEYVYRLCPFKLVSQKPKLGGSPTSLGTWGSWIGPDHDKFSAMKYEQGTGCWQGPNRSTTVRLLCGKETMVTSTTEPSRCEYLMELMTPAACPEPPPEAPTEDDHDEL
active: [7] -1.03
inactive: [1] 0.007 | [2] -0.053 | [3] -0.159 | [4] 0.03 | [5] -0.052 | [6] -0.101 | [8] 0.326 | [9] 0.022 | [10] 0.199

POLR3E (UniProt Q9NVU0)
UniProt Q9NVU0, sequence (Q9NVU0 whole entry, looked up): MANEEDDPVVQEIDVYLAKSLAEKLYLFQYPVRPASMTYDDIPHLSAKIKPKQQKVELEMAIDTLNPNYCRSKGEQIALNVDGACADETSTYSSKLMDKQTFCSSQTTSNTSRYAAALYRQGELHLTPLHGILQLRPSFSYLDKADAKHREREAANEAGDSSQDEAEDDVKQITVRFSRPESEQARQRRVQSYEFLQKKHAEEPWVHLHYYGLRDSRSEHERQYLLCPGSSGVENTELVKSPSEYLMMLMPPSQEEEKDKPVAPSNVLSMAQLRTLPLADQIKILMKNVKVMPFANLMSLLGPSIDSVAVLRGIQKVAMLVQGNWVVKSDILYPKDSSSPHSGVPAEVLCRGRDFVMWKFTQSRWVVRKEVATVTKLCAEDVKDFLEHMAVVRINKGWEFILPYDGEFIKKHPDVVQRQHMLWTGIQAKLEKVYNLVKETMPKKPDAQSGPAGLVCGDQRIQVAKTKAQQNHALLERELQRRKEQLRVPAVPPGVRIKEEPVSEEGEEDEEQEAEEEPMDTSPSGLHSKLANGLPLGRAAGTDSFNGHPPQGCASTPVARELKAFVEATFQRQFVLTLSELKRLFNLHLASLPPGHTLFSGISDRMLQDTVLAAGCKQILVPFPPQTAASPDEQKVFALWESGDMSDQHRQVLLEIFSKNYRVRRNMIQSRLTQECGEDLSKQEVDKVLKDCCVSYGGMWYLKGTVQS
inactive: [1] 0.011 | [2] 0.02 | [3] 0.003 | [4] 0.018 | [5] -0.004 | [6] -0.012 | [7] 0.035 | [8] 0.012 | [9] 0.017 | [10] 0.048
